# Data published in ChEMBL document CHEMBL4296182, “CO-ADD screening of NIH NCI Diversity Set V”.
# For part of these data: Potency and affinity values are given separately.
# Legend:
# Staphylococcus aureus = test: Antibacterial activity against Staphylococcus aureus MRSA ATCC 43300 (CO-ADD:GP_020); MIC in CAMBH media using NBS plates, by Resazurin F(560/590); format: functional; details: Concentration 20 uM, ASSAY_TEST Inhibition of Bacterial Growth, detection method Resazurin, Fluorescence (ex560/em590), MEDIA CAMHB, plate type 384well, CORNING #3640, time 18 hr
# Acinetobacter baumannii = test: Antibacterial activity against Acinetobacter baumannii ATCC 19606 (CO-ADD:GN_034); MIC in CAMBH media using NBS plates, by Resazurin F(560/590); format: functional; details: Concentration 20 uM, ASSAY_TEST Inhibition of Bacterial Growth, detection method Resazurin, Fluorescence (ex560/em590), MEDIA CAMHB, plate type 384well, CORNING #3640, time 18 hr
# Escherichia coli = test: Antibacterial activity against Escherichia coli ATCC 25922 (CO-ADD:GN_001); MIC in CAMBH media using NBS plates, by Resazurin F(560/590); format: functional; details: Concentration 20 uM, ASSAY_TEST Inhibition of Bacterial Growth, detection method Resazurin, Fluorescence (ex560/em590), MEDIA CAMHB, plate type 384well, CORNING #3640, time 18 hr
# Klebsiella pneumoniae = details: Concentration 20 uM; ASSAY_TEST Inhibition of Bacterial Growth; detection method Absorption (OD600); MEDIA CAMHB; plate type 384well; NBS; CORNING #3640; time 18 hr
# Candida albicans = details: 20 µM
# Cryptococcus neoformans = details: Concentration 20 uM; ASSAY_TEST Inhibition of Fungal Growth; detection method Resazurin; Absorption (OD600-OD570); plate type 384well; NBS; CORNING #3640
Compound,Inhibition (Staphylococcus aureus) [%],Inhibition (Acinetobacter baumannii) [%],Inhibition (Escherichia coli) [%],Inhibition (Klebsiella pneumoniae) [%],Inhibition (Candida albicans) [%],Inhibition (Cryptococcus neoformans) [%]
O=C(O)/C=C/C(=O)N1Cc2cc3ccccc3nc2C1,3.21,-0.11,-4.23,9.8,1.99,-3.38
CSc1nc(S)c2[nH]c(S)nc2n1,13.61,-13.83,6.32,11,6.49,2.53
CCCCSc1cc(C)nc(N)n1,19.18,-7.66,11.54,4.75,1.09,-5.9
COc1ccc(Cc2nnc(SC)n2-c2ccc(F)cc2)cc1OC,7.78,-2.89,10.28,14.43,2.19,-3.12
CC(=O)OCCn1c([N+](=O)[O-])cnc1/C=[N+](\[O-])C1CCCCC1,22.69,11.41,8.05,25.14,4.46,-10.83
Cc1ccc(-c2nc(-c3nccc4ccccc34)oc2-c2ccccc2)cc1,17.39,5.86,4.4,6.85,18.7,-2.8
CC(C)(C)c1ccc(C(=O)Nc2ccc(S(N)(=O)=O)cc2)cc1,29.14,5.57,7.06,7.59,2.9,-15.62
CC1=CC(=O)CC(C)(C)C1(O)/C=C/C(C)=C/C(=O)O (centres undefined),-9.32,-14.23,1.66,3.67,5.51,-3.67
Cn1c(=O)c2nc(CNc3ccc(C(=O)O)cc3)[nH]c2n(C)c1=O,-13.67,2.67,-18.91,4.5,2.41,17.72
NC(=S)N/N=C/c1cc(-c2cccc(N)c2)ccn1,-5.52,27.53,11.56,45.35,1.87,-12.06
Cc1nc(NCc2ccccc2)c2cc[nH]c2n1 [ROLODINE],-1.89,-12.81,4.8,9.06,2.35,-8.43
CC1=NC(C)(C)CC2CCC(O)C12 (centres undefined),15.01,-5.87,9.74,11.22,1.52,-2.24
O=[N+]([O-])c1nc[nH]c1/C=C\c1ccccc1,6.19,-12.82,5.35,8.67,3.47,10.56
COc1ccc([N+](=O)[O-])cc1NC(=O)N(C)Cc1ccco1,9.28,17.46,6.67,14.11,-1.23,-10.86
CCC(CO)Nc1nc2ccc(Cl)cc2c2ccccc12 (centres undefined),32.89,5.43,4.69,20.8,4.64,-2
O=C(c1cccnc1)c1cc(-c2ccccn2)c(=O)n2ccccc12,15.83,5.57,12.26,7.21,0.65,-7.13
CCOC(=O)C1C(=O)C(=O)N(C(C)C)C1C(=O)OCC (centres undefined),9.9,14.67,-8.18,12.15,4.37,17.48
COC(=O)[C@H]1[C@H]2C[C@@H]3c4[nH]c5cc(OC)ccc5c4CCN3C[C@H]2C[C@@H](OC(=O)CC(C)=O)[C@@H]1OC,16.88,-0.32,11.28,5.93,-0.86,-1.53
c1ccc(-c2nc(-c3ccccn3)nc(-c3ccccn3)n2)nc1,2.88,10.22,-0.02,10.56,2.65,-6.65
CCOC(=O)Cc1cc(=O)[nH]n(-c2ccccc2)c1=O,5.46,4.69,13.24,12.15,4.43,-10.57
Cc1cc2c(cc1C)N(C(=O)CCl)CC(=O)N2,-15.91,-11.28,5.03,7.32,2.46,-7.55
N#C/C(=C\c1cc(O)c(O)c(O)c1)C(N)=O,-3.49,6.06,5.21,9.86,5.49,-11.36
CSc1nc(O)cc(Cl)n1,-1.6,-4.84,7.44,11.43,2.04,-0.01
Clc1ccc(/C=C/c2nc(Cl)c(-c3ccc(Cl)cc3)c(Cl)n2)cc1,8.11,11.58,9.97,19.84,4.64,-12.98
NC1=C2C(=O)c3ccccc3C(=O)C2=C(N)CC1,-13.27,1.08,-5.53,8.56,22.9,-5.51

Compound,Inhibition (Staphylococcus aureus) [%],Inhibition (Acinetobacter baumannii) [%],Inhibition (Escherichia coli) [%],Inhibition (Klebsiella pneumoniae) [%],Inhibition (Candida albicans) [%],Inhibition (Cryptococcus neoformans) [%]
Oc1ccnc2c(Cl)cccc12,7.28,2.93,-8.1,5.9,3.54,14.14
C[C@]12CC[C@@H]3c4ccc(OCC(=O)O)cc4CC[C@H]3[C@@H]1CCC2=O,9.17,-16.81,9.71,8.63,3.7,-16.24
N#Cc1cnn(-c2cccc(Cl)c2)c1-n1cccc1,7.59,-21.29,14.62,3.39,9.39,-16.73
Cc1cc(=O)[nH]/c(=N/N=C2/CCCCC2C)[nH]1 (centres undefined),22.54,-10.76,10,5.45,-3.38,-9.25
Nc1cc(N)nc(CS)n1,9.52,-5.46,6.53,20.9,-2.73,-6.05
S=C1SCN(CCc2ccccc2)CN1CCc1ccccc1,-3.89,1.92,3.19,4.28,31.3,-3.46
CC1(C)SC(C)(C)N(C=O)C1C(=O)O (centres undefined),-0.19,-4.51,4.94,4.48,1.14,-3.91
O=C1COc2cccnc2N1,8.1,-14.05,0.48,27.65,4.29,-2.63
C=CCC(CC)C(=O)NC(=O)N1CCCc2ccccc21 (centres undefined),-2.1,11.89,-1.31,11.1,4.92,-1.85
COc1cnc(SC)nc1Nc1ccc(C#N)cc1,3.83,28.01,14.33,23.54,4.47,-3.99
Cn1nc(NC(=O)C(F)(F)F)c2ncc(-c3ccc(Cl)cc3)nc21,20.42,13.75,1.31,13.33,2.95,-3.57
CC(=O)n1cc(C2CC(=O)OC3=C2CC(=O)C(C)(C)C3)c2ccccc21 (centres undefined),13.95,4.13,1.01,11.94,2.8,-0.61
Oc1ccc(Nc2ccnc3cc(Cl)ccc23)cc1,-0.21,16.04,-4.01,17.31,0.86,-3.23
CCOC(=O)c1[nH]c(C(=O)O)c(OC(=O)CC)c1C,3.4,12.19,5.33,12.1,11.4,-14.68
Cc1nc2ccc(Cl)cn2c1[N+](=O)[O-],1.58,13.48,-8.75,13.85,5.38,-3.42
CNC(=O)OCN1C(=O)C2CC=CCC2C1=O (centres undefined),7.25,-15.92,10,2.19,-1.86,-13.88
CSc1nc(O)nnc1Sc1ccccc1,-5.45,-15.47,6.74,7.57,13.4,-16.19
Cn1ncc2c(Nc3ccccc3Cl)nc(Cl)nc21,11.91,12.64,1.79,7.78,7.2,-6.78
C=CCN=C(S)Nc1cccc([N+](=O)[O-])c1,-6.7,-8.3,0.98,6.17,0.93,-2.12
CC(=O)NCC(O)c1ccc([N+](=O)[O-])cc1 (centres undefined),9.36,-9,7.49,22.16,1.24,2.12
CCOCCc1c(O)nc(SC)nc1O,-2.52,-10.74,0.79,7.34,2.01,-12.26
COC(=O)Cc1[nH]c(S)nc1C(=O)OC,-11.54,1.23,-12.23,0.59,1.43,19.86
CS(=O)(=O)O.Cc1cc2c(cc1[N+](=O)[O-])NC(CNC(C)C)CC2 (centres undefined),12.97,12.49,3.18,6.82,-0.29,-5.85
O=C(OCC1CCC=CO1)C1CCC=CO1 (centres undefined),6.99,-10.56,3.07,7.72,0.31,-9.47
